Screening data from PubChem.
An excerpt weighted towards active compounds, which were near 7.3% of everything screened.
p53 reactivator = mutant p53 re-activation in reporter cells | H1299 p53-A138V BP100-luciferase reporter, luminescence, 24 h | Potency, µM (highest dose often 92.2 µM), for inactives: top-dose activity change, positive = activation, hits mostly activators | 320,000 compounds, 0.063% hits | AID 504706; note: % of control where 0% means no effect; nearly all actives have a fitted effect of over 45% in size
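H1299 (p53-null), stable ts p53-A138V + BP100-Luc; 1000 cells/well, Opti-MEM/10% FBS; cpd 4 pt, 1:5; 24 h, 37 deg C, 5% CO2; detection reagent 10 min RT; luminescence.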
ELG1 genotoxic = genotoxicity induction in ELG1-luciferase HEK293T cells. HEK293T ELG1-luciferase reporter, luminescence, 16 h. Potency, µM (top dose mostly 46 µM), for inactives: at the highest dose activity change, positive = activation, actives largely listed as activators. 330,000 compounds, 1.3% hits; note: % of control where 0% means no effect; nearly all actives have a fitted effect of over 60% in size
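After overnight (16 hr) compound treatment at 37 °C, ELG1-luciferase HEK293T cells were lysed with ONE-Glo; luminescence quantified 30 min later at room temperature.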
Rab9 promoter act = activates the Rab9 promoter. Huh7 Rab9 promoter-luciferase reporter, luminescence, 24 h. Potency, µM (top dose mostly 9.22 µM), without a hit: at the highest dose activation, negative = inhibition, hits mostly activators. 320,000 compounds, 2.8% hits; note: % of control where 0% means no effect; nearly all actives have a fitted effect of over 60% in size
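Quantitative HTS format; Huh7 Rab9-luciferase reporter cells (1500/well) receive compound 2 h post-plating, incubate 24 h at 37 °C, then get luciferase reagent for 10 min before luminescence reading.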
FLuc counter = counter-screen for miR-21 project: firefly luciferase inhibitors or activators. P08659. purified FLuc, Km substrates, luminescence inhibition. Potency, µM (titrated, usually from 57.5 µM), inactives show at the highest dose activity change, negative = inhibition, actives largely listed as inhibitors. 360,000 compounds, 6.9% hits;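 note: plate controls were vehicle for no effect and reference inhibitor for full effect; nearly all actives have a fitted effect of over 55% in size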
Target sequence (P08659 whole entry, looked up): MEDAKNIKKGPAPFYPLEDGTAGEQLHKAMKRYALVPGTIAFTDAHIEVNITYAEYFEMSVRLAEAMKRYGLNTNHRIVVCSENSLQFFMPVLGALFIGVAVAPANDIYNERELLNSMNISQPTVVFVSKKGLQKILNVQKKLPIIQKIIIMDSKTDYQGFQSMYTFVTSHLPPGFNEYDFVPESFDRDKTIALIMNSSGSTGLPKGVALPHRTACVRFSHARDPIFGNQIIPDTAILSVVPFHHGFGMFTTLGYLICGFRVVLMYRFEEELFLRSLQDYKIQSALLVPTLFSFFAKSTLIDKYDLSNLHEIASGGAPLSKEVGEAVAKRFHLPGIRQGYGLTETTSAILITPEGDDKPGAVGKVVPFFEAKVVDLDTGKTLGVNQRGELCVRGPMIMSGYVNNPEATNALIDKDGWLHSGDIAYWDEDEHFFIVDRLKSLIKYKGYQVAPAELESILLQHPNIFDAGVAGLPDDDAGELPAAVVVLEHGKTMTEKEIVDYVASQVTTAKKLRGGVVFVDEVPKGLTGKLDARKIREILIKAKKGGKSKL
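Purified P. pyralis luciferase (10nM final) with 10uM D-luciferin and 10uM ATP (Km levels) in 50mM Tris acetate pH 7.5, 10mM Mg acetate, 0.01% Tween-20, 0.05% BSA; qHTS 6-point titration, ~60 µM downward; luminescence read.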
NPC1 prom act = NPC1 promoter activation; Huh7 NPC1 promoter luciferase reporter, 24 h; Potency, µM (titrated, usually from 9.22 µM), inactives show top-dose activation, actives largely listed as activators; 320,000 compounds, 2.4% hits; note: % of control where 0% means no effect; nearly all actives have a fitted effect of over 60% in size
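Huh7 reporter cells (NPC1 promoter driving luciferase) are dosed with compound for 24 h at 37 °C, 5% CO2; luciferase detection reagent is then added and luminescence measured after 10 min at ambient temperature.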
SMN2 splice up = SMN2 splice variant enhancement. AID 1458. HEK293 SMN2-luciferase splicing reporter, luminescence, 30-36 h. 210,000 compounds, 2.8% hits. Potency, µM (titrated, usually from 46.1 µM), without a hit: top-dose activity change, positive = activation, hits mostly activators; note: % of control where 0% means no effect; nearly all actives have a fitted effect of over 55% in size
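HEK293 cells carry an SMN2 […]–luciferase reporter in which exon 7 inclusion puts luciferase in frame. Cells were plated 10-12 h before compound addition, then incubated 30-36 h at 37C. ONE-Glo luminescence was read; sodium butyrate at 4.5 mM final served as control.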
The depositor's hits bear a star; u = inconclusive; x = not tested or not shown; [ ] = dose if it differs, or a comment. Calls come from the whole dose curve; as a rule, active = well fitted curve in the direction sought with a large enough effect; inconclusive = small, poorly fitted or top-dose-only effect, or another doubt; inactive = no such curve, though single readings can be large; an effect the other way counts as inactive or inconclusive. Potency is the fitted concentration of half-maximal effect.

SMILES	p53 reactivator	ELG1 genotoxic	Rab9 promoter act	FLuc counter	NPC1 prom act	SMN2 splice up
O=C(CCCn1c(=O)c2ccccc2n(Cc2cccc(Cl)c2)c1=O)NCCc1ccc(Cl)cc1	x	x	x	-9%	x	-4%
CCN1CCN(C(=O)c2cc(COc3ccc(C(C)=O)cc3OC)on2)CC1	u	u	3.2µM*	12µM*	2.2µM*	x
Cc1ccc(-c2cc(C(=O)N3CCCc4ccccc43)c3ccccc3n2)cc1	7%	u	1%	3.4µM*	9%	-17%
COc1cc(/C=N/OCC(=O)Nc2cc(C)cc(C)c2)ccc1OCc1ccc(Cl)cc1	u	u	3.2µM*	9.5µM*	u	11µM*
CCOc1ccc(/C=N/NC(=O)c2ccc(Cn3cc(Br)cn3)o2)cc1	8%	17%	2%	6.7µM*	4%	7%
COc1ccc(-c2cc(C(=O)Nc3ccc(S(N)(=O)=O)cc3)c3ccccc3n2)cc1OC	-6%	3%	-1%	-6%	2%	x
Cc1ccc(S(=O)(=O)OCC(=O)O)cc1	x	x	x	x	x	-18%[9.22 µM]
CC1(C)CC(=O)c2cnc(N3CCc4ccccc4C3)nc2C1	32%	1.8µM*	u	2.7µM*	2.8µM*	-35%
NCCOB(c1ccccc1)c1ccccc1	x	x	x	x	x	-25%
COc1cccc(C(=O)NNC(=O)c2ccccc2)c1	10%	12µM*	3.5µM*	u	2.5µM*	x
O=C(c1cc(COc2ccc(F)cc2Cl)on1)N1CCCCCCC1	28%	2%	20%	-11%	-3%	x
C=C(COC)C1=CCC(C(=O)OC)(C(=O)OC)[C@@H](C[N+](=O)[O-])c2ccccc21	x	x	x	x	x	20%
Oc1ccccc1N=Cc1sc2ccccc2c1Cl	18%	-2%	-5%	2.1µM*	-5%	-1%
CN(C(=O)CSc1nc2ccccc2n1Cc1cccc(C(F)(F)F)c1)c1ccccc1	x	x	x	-8%	x	x
COc1cc(NC(=O)c2cnc(N)o2)cc(C(=O)Nc2cccc(C(F)(F)F)c2)c1	-6%	-13%	-6%	21µM*	-3%	x
Cc1ccc(C(=O)Nc2ccc(N3CCN(C)CC3)cc2)c(Cl)c1	u	u	3.5µM*	24µM*	3.5µM*	x
O=C(c1cc2ccccc2oc1=O)N(Cc1cccc(Cl)c1)C1CCS(=O)(=O)C1 (configuration not stated)	x	x	x	0%	x	3%
COc1ccc(OC)c(-c2csc(NC(=O)Cc3ccc(F)cc3)n2)c1	17%	-13%	-2%	17µM*	-6%	x
Cc1nc(-c2nc(-c3c(C(=O)NN)noc3C)cs2)cs1	27%	0%	u	17µM*	24%	u
COc1ccccc1OCC(=O)Nc1ccc(Cl)cc1	u	14%	20%	u	13%	u
O=C(c1ccco1)N1CCN(C(=O)c2ccc(COc3ccc4c(c3)CCC4)o2)CC1	3%	-7%	u	u	19%	14%
COc1ccc(Cc2nc(-c3ccc(-n4cccc4)cc3)no2)cc1OC	-7%	13µM*	-19%	4%	-3%	-102%
CC1(C)Oc2ccccc2OC1(O)c1ccc2ccccc2n1 (configuration not stated)	-6%	-6%	-7%	0%	-2%	-27%
Cc1ccc(C(=O)N2CCN(c3ccccc3F)CC2)cc1NC(=O)c1nsc2ccccc12	x	x	x	-13%	x	x
CC(=O)Nc1ccc(C(=O)COC(=O)C2CC2)c(F)c1	u	u	24%	5.4µM*	u	x
SMILES	p53 reactivator	ELG1 genotoxic	Rab9 promoter act	FLuc counter	NPC1 prom act	SMN2 splice up
Cc1ccc(-c2cc(C(=O)N3CCN(C4CCS(=O)(=O)C4)CC3)c3ccccc3n2)cc1 (configuration not stated)	14%	0%	14%	x	23%	x
Fc1cccc(Cn2ccc(-c3ccc4c(c3)OCO4)n2)c1	u	15%	26%	21µM*	28%	u
COc1ccc(CNC(=O)c2ccc3c(=O)n4c(nc3c2)CCCCC4)cc1OC	-4%	0%	-14%	-2%	-14%	x
Cc1cccc(-n2c(C)cc(/C=C3/C(=N)N4C(c5ccccc5)=CSC4=NC3=O)c2C)c1	-4%	-3%	0%	-13%	0%	-21%
C/C(=N\NC(=O)c1c(C)nc2ccccn12)c1ccco1	11%	u	2.5µM*	u	u	10µM*
O=C(Nc1cccnc1)c1cccs1	2%	0%	-4%	1%	-24%	8.9µM*
NC(=O)C1CCN(c2nc(-c3ccc4occc(=O)c4c3)cs2)CC1	1%	4%	2.5µM*	u	u	x
COc1cc(/C=N/NC(=O)c2ccc3c(c2)OCCO3)c(Br)c(Br)c1O	u	9%	-1%	9.5µM*	1%	x
N/C(=N\OC(=O)/C=C/c1ccccc1)c1ccc(Cl)cc1	9%	-1%	-1%	u	10%	x
C/C(N)=C(/C#N)C(=O)CSc1ccc2c(c1)OCCO2	40µM*	u	2.8µM*	12µM*	3.2µM*	13µM*
c1ccc(-c2noc(-c3cccc4ccccc34)n2)cc1	u	u	14%	6µM*	26%	11µM*
Cc1ccc(-n2nnc(-c3cnc4ccccc4c3)n2)cc1	11%	1.6µM*	0.32µM*	0.43µM*	0.89µM*	x
CCN(CC)S(=O)(=O)c1ccc2nc(NC(=O)c3ccccc3OC)sc2c1	x	x	x	0%	x	x
COC(=O)c1ccc(C(=O)N=c2sccn2C)cc1	u	u	2.8µM*	15µM*	2.8µM*	x
COc1ccc(NC(=O)N2CC3(CCN(C(=O)c4cc(C(F)(F)F)cc(C(F)(F)F)c4)CC3)C2)cc1	x	x	x	x	x	-11%
COC(=O)c1ccc(/C=C/c2nc3ccccc3c(=O)[nH]2)cc1	u	u	1.1µM*	0.67µM*	0.5µM*	x
COc1cc(NCC[C@@H]2CCCCN2)c2ncccc2c1	x	x	x	x	x	-87%[9.22 µM]
CCc1ccc(/C=N/Nc2ncnc3nc[nH]c23)cc1	u	7.3µM*	1.3µM*	3µM*	2.8µM*	x
Cc1ccc(NC(=O)C2CCCN(S(=O)(=O)c3ccc4c(c3)oc(=O)n4C)C2)cc1Cl (configuration not stated)	x	x	x	-7%	x	-5%
CCCC(=O)Nc1ccc(C(=O)COC(=O)C2CC2)cc1	u	15%	x	x	x	x
CC(C)c1nn2c(=O)cc(COC(=O)c3ccccc3NC(=O)COc3ccccc3)nc2s1	x	x	x	21µM*	x	x
COc1ccccc1N1CCN(c2nc(-c3ccc(C)cc3)nc3ccccc23)CC1	x	x	x	-1%	x	x
O=C1NC(Cc2ccccc2)c2nc3ccccc3c(=O)n2-c2ccc(Cl)cc21 (configuration not stated)	13%	0%	1%	-1%	1%	x
